Shown are actives, neighbours in structure and some others; about 2.1% of the full set was active somewhere.
ROS inducer: cancer cell ROS induction | ROS induction (% of piperlongumine), % at 10 µM | AID 624156 | U2OS ROS induction, H2DCF-DA fluorescence | 46,000 tested, 2% active; in the data active means ROS induction above about 79%, passing the limit was not always enough
YB-1 expression: YB-1 expression inhibition; 30,000 tested, 0.37% active; U2OS, qRT-PCR YB-1 vs CDIP delta delta Cp, 16 h; active compounds read high; zero = DMSO, each unit about twofold; AID 434959; delta delta Cp (YB-1 minus CDIP) (concentration not given with the values);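 active means delta delta Cp rounded down to an integer at or above 3, about 3 SD of DMSO wells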;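 further: higher means less YB-1 transcript or more CDIP transcript relative to DMSO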
PD-1 reverse act: activators reversing PD-1 mediated T-cell inhibition; primary human CD4 T cells, PD-L1 beads, CellTiter-Glo 96 h; activation, % (test concentration not listed); 29,000 tested, under 10 active; AID 2316; call rule not given here
Large screens that a line does not name were inactive.

C[C@@H]1CN([C@H](C)CO)C(=O)Cc2cc(NC(=O)Cc3cn(C)c4ccccc34)ccc2O[C@@H]1CN(C)Cc1ccc(C(=O)Nc2ccccc2N)cc1	ROS inducer 85.8
CS(=O)(=O)/C(C#N)=C/Nc1cnccn1	none
Fc1ccc(Nc2nc3ccccc3nc2Nc2ccc(F)cc2)cc1	none
C[C@H]1CN([C@@H](C)CO)C(=O)Cc2cc(NC(=O)Nc3ccc4c(c3)OCO4)ccc2O[C@H]1CN(C)C(=O)Nc1ccc2c(c1)OCO2	none
Cc1cccc(NC(=O)C(C)C)c1	none (no result: YB-1 expression, PD-1 reverse act)
C[C@H](CO)N1C[C@H](C)[C@@H](CN(C)Cc2ccc(Oc3ccccc3)cc2)Oc2ccc(NC(=O)Cc3cn(C)c4ccccc34)cc2C1=O	ROS inducer 113.1
COCCOC(=O)N1C(=O)[C@@]2(c3cc(C#CCC(C(=O)OC)C(=O)OC)ccc31)[C@H](c1ccccc1OCCO)N1[C@H](c3ccccc3)[C@H](c3ccccc3)OC(=O)[C@H]1[C@@H]2C(=O)NC[C@H](O)c1ccccc1	ROS inducer 319.6 (no result: PD-1 reverse act)
O=C(NCC1CCCN2CCCCC12)c1cccc(Br)c1 (stereo not drawn)	none (no result: YB-1 expression, PD-1 reverse act)
COc1ccc(CN(C)C[C@@H]2Oc3ccc(NC(=O)Cc4cn(C)c5ccccc45)cc3C(=O)N([C@@H](C)CO)C[C@H]2C)cc1	none
COc1ccccc1NC(=O)C(NC(=O)c1ccccc1NC(=O)c1ccccc1)C(C)C (stereo not drawn)	ROS inducer 97.5 (no result: YB-1 expression, PD-1 reverse act)
C=C1C(=O)O[C@@H]2[C@H]1[C@H](O)C[C@]1(C)[C@@H](O)CC=C(C)[C@@H]21	none
COc1ccc(CN(C)C[C@H]2Oc3ccc(NC(=O)Cc4cn(C)c5ccccc45)cc3C(=O)N([C@H](C)CO)C[C@@H]2C)cc1	ROS inducer 184.9 (no result: PD-1 reverse act)
CCCc1cc(N2CCN(c3ccccc3)CC2)n2c(nc3ccccc32)c1C#N	none (no result: YB-1 expression, PD-1 reverse act)
CC1CC(=O)[C@]2(C)CC[C@]3(C)C(C(=O)C(O)C4[C@@]5(C)CC[C@H](O)C(C)(C(=O)O)C5CC[C@]43C)C2C1C (stereo partly drawn)	none
CCN(CC(=O)Nc1c(C)cc(C)cc1C)S(=O)(=O)c1ccc2ccccc2c1	none (no result: YB-1 expression)
C/C=C(/C)C(=O)O[C@H]1CC(C)(C)C[C@H]2C3=CCC4[C@@]5(C)CC[C@H](O[C@@H]6O[C@H](C(=O)O)[C@@H](O[C@@H]7O[C@H](CO)[C@H](O)[C@H](O)[C@H]7O[C@@H]7O[C@H](CO)[C@@H](O)[C@H](O)[C@H]7O)[C@H](O)[C@H]6O[C@@H]6O[C@@H](C)[C@H](O)[C@@H](O)[C@H]6O)C(C)(C)C5CC[C@@]4(C)[C@]3(C)C[C@@H](O)[C@@]12CO (stereo partly drawn)	none
COC(=O)CCn1cnc(-c2ccccc2)c1-c1ccccc1	none (no result: YB-1 expression, PD-1 reverse act)
COc1ccc(C(=O)NCC(=O)Nc2ccc(C)c(Cl)c2)cc1	none (no result: YB-1 expression)
C[C@H](CO)N1C[C@H](C)[C@@H](CN(C)Cc2ccc(Cl)c(Cl)c2)Oc2ccc(NC(=O)Cc3cn(C)c4ccccc34)cc2C1=O	ROS inducer 152.3
COc1ccc(C(=O)Nc2ccccc2C(=O)NC(C(=O)O)C(C)C)cc1 (stereo not drawn)	none (no result: YB-1 expression)
C=CCC1OC(=O)CCNC(=O)C(C)N(C)C(=O)C(C(C)C)N(C)C(=O)C(C(C)CC)NC(=O)C2CCCN2C1=O (stereo not drawn)	none
Cc1ccc(Nc2nnc(-c3ccc(C)c(S(=O)(=O)NCC4CCCO4)c3)c3ccccc23)cc1 (stereo not drawn)	ROS inducer 216.0
C[C@H]1CN([C@@H](C)CO)C(=O)Cc2cc(NC(=O)Nc3ccc(F)cc3)ccc2O[C@@H]1CN(C)Cc1ccc(C(=O)Nc2ccccc2N)cc1	none
C[C@@H]1CN([C@@H](C)CO)C(=O)Cc2cc(NC(=O)Cc3ccccc3)ccc2O[C@@H]1CN(C)CC1CCCCC1	none
CCC1(c2ccccc2)NC(=S)N(c2ccccc2)N1 (stereo not drawn)	none (no result: YB-1 expression, PD-1 reverse act)
COc1ccc2c(c1)OC/C(=C\c1ccc(OC)c(O)c1)C2=O	none (no result: PD-1 reverse act)
C[C@H]1CN([C@@H](C)CO)C(=O)Cc2cc(NC(=O)Cc3cn(C)c4ccccc34)ccc2O[C@@H]1CN(C)S(=O)(=O)c1ccc(F)cc1	ROS inducer 88.7
Cc1[nH]c(-c2ccc(F)cc2)cc1C(=O)NCCc1ccc(S(N)(=O)=O)cc1	none (no result: YB-1 expression, PD-1 reverse act)
Cc1ccc(S(=O)(=O)c2cn(Cc3cccc(Cl)c3)c3cc4c(cc3c2=O)OCO4)cc1	ROS inducer 97.5 (no result: YB-1 expression, PD-1 reverse act)
C[C@@H]1CN([C@H](C)CO)C(=O)Cc2cc(NC(=O)Nc3ccccc3)ccc2O[C@@H]1CN(C)Cc1ccc(C(=O)Nc2ccccc2N)cc1	ROS inducer 102.2
C[C@@H]1CN([C@H](C)CO)C(=O)c2cc(NC(=O)NC3CCCCC3)ccc2O[C@@H]1CN(C)Cc1ccc(-c2ccccc2)cc1	none (no result: PD-1 reverse act)
O=C(O)c1cc(N=Cc2ccccc2O)ccc1O	none
O=C(NCc1ccccn1)C1CCC(CNS(=O)(=O)c2ccccc2)CC1 (stereo not drawn)	none (no result: YB-1 expression, PD-1 reverse act)
COCCOC(=O)N1C(=O)[C@@]2(c3cc(C#CCC(C(=O)OC)C(=O)OC)ccc31)[C@H](c1ccccc1OCCO)N1[C@H](c3ccccc3)[C@H](c3ccccc3)OC(=O)[C@H]1[C@@H]2C(N)=O	ROS inducer 406.9 (no result: PD-1 reverse act)
CCc1ccc(NC(=O)Cn2cc(S(=O)(=O)c3ccccc3)c(=O)c3ccccc32)cc1	none (no result: YB-1 expression, PD-1 reverse act)
